Screen size: about 1,500 compounds; about 460 (31%) were called active. Inconclusive results (about 1%) are left out. Not all results are given here. Measured potencies and affinities stand elsewhere. Values without a mark were called inactive.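 The calls were made as follows: active = curve reaches 40% activation over neutral controls at an AC40 no higher than the top valid tested concentration; inconclusive = no clear call, values can overlap the other calls; inactive = signal moving opposite to the expected increase, and the rest.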

This note sets out measurements from PubChem BioAssay AID977607 (Broad Institute, 2014).

This assay can be described thus: GLuc-reported insulin release enhancers, glucose-stimulated beta cells – cell-based, INS-1E, Gaussia luciferase, luminescence, cherry-pick, set 2, dose response (AID 977607).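 Also: 0% = median of the plate neutral control wells.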 The following applies: INS-1E GLuc insulin secretion reporter, 2-3 h, hits give high values; at 35 µM, 100% = signal doubled over neutral wells unless noted.
For the molecule `O=C(COC(=O)C1CCC1)NC(=O)c1ccccc1`, the max activation is -14.8% [at 11 µM, 100% = signal doubled over neutral wells].
For `CN(C)C(=O)COC(=O)c1cccnc1Nc1ccccc1F`, the max activation was -17.2% [at 3.8 µM, 100% = signal doubled over neutral wells].
The result for `Cc1ccc(OCC(=O)NC(C)c2ccccc2)cc1` (centres undefined) reads 22.7% [at 0.005 µM, 100% = signal doubled over neutral wells]; that for `CN(C)N1C(N)=C(C#N)C(c2ccc(F)cc2)C2=C1CCCC2=O` (centres undefined), 30.5% [at 11 µM, 100% = signal doubled over neutral wells]; that for `CN1CCC(N(C)S(=O)(=O)c2ccc(NC(=O)COc3cccc(Cl)c3)cc2)CC1`, -15.6%.
Take `CCOC(=O)Nc1ccc2c(c1)Sc1ccccc1N2C(=O)CCN1CCOCC1`: the max activation was -19.4% [at 0.0016 µM, 100% = signal doubled over neutral wells].
In the case of `O=C(N1CCOCC1)N1CCN(c2ccccn2)CC1`, the max activation is 26.8% [at 1.2 µM, 100% = signal doubled over neutral wells].
For `CC(C)OCC(O)CN1CCC(Cc2ccccc2)CC1` (centres undefined), the max activation is -7.86% [at 0.005 µM, 100% = signal doubled over neutral wells].
For the molecule `COc1ccc(CNC(=O)c2cnn3c(C(F)F)cc(C)nc23)cc1`, the max activation was 24.2%.
The figure for `CC(=O)N1CCN(c2nnc(-c3ccccc3)c3ccccc23)CC1` is -13.9% [at 0.005 µM, 100% = signal doubled over neutral wells]; for `CCOC(=O)c1c(C)[nH]c(C(=O)COC(=O)c2cnccn2)c1C` it is 27%; for `CCCCn1c(-c2ccncc2)nc2c1c(=O)[nH]c(=O)n2CC(C)C` it is -13.3% [at 3.8 µM, 100% = signal doubled over neutral wells].
As to `COc1cc(OC)c(OC)cc1/C=N/n1c(C)nc2ccccc2c1=O`, the max activation is -20.7% [at 0.42 µM, 100% = signal doubled over neutral wells].
The figure for `CCCc1cc(NCC2CCCO2)n2c(nc3ccccc32)c1C#N` (centres undefined) is -13% [at 0.015 µM, 100% = signal doubled over neutral wells].
The figure for `O=C(Cc1ccsc1)NNC(=O)c1ccccc1Cl` is -13.6%; for `O=C(NCc1ccco1)c1ccc2c(=O)n(CCC3=CCCCC3)c(=O)[nH]c2c1` it is -21.9%; for `Cc1cc2nc(-c3ccc(Cl)cc3)c(Cc3ccsc3)n2c(C)c1Br` it is -39.9% [at 11 µM, 100% = signal doubled over neutral wells].
The result for `COc1ccc(C(=O)NCC(=O)OCC(=O)Nc2sccc2C#N)cc1OC` reads 24.5%; that for `COc1ccc(C(=O)NCC(=O)OCC(=O)NC2CCCCCC2)cc1OC`, 19.5%; that for `COc1ccc2[nH]c3c(NCCCN4CCCC4=O)ncnc3c2c1`, 11.2% [at 1.2 µM, 100% = signal doubled over neutral wells].
Take `Cc1ccc(S(=O)(=O)/N=C(/Nc2cccc(O)c2)c2ccccc2)cc1`: the max activation is 48.6%.
The figure for `COc1cc(C(=O)Nc2cc(C(F)(F)F)ccc2N2CCOCC2)ccc1OCC(=O)N1CCOCC1` is -13.6% [at 3.8 µM, 100% = signal doubled over neutral wells].
On to `Cc1ccc(C)c(S(=O)(=O)Nc2ccc(C(=O)N3CCC3)cc2)c1`, for which the max activation was 27.7%.
Consider `Cc1c(-c2cccc(Cl)c2)nc2ccccc2c1C(=O)NC1CC1`, for which the max activation is 35.1% [at 1.2 µM, 100% = signal doubled over neutral wells].
The figure for `Cc1cc(C)cc(Cn2c3ccc(NC(=S)NCc4ccccc4F)cc3c(=O)n2C)c1` is -51.1%; for `COC(=O)c1cccc(-n2c(=O)n(Cc3ccccc3)c(=O)c3[nH]cnc32)c1C` it is 38.9% [at 11 µM, 100% = signal doubled over neutral wells]; for `O=c1c2[nH]cnc2n(-c2ccc(F)cc2)c(=O)n1Cc1ccccc1` it is 25.9% [at 0.42 µM, 100% = signal doubled over neutral wells].
The result for `CN(Cc1ccccc1)c1ncnc2[nH]ncc12` reads 19.1% [at 3.8 µM, 100% = signal doubled over neutral wells]; that for `CC(O)c1nc2ccccc2n1C1CCCCC1` (centres undefined), -13.8% [at 3.8 µM, 100% = signal doubled over neutral wells]; that for `Nn1c(C2CCCCC2)nc2ccccc2c1=O`, -24.8% [at 0.42 µM, 100% = signal doubled over neutral wells].
The result for `O=C(O)COc1ccc2c3c(c(=O)oc2c1)CCC3` reads -18%; that for `CCOC(=O)Cc1cc(=O)n2[nH]c(-c3ccc(C)cc3)cc2n1`, 26.5% [at 0.015 µM, 100% = signal doubled over neutral wells]; that for `O=C(CCS(=O)(=O)c1ccc(Cl)cc1)Nc1ccc(N2CCOCC2)cc1`, 26.5% [at 0.0016 µM, 100% = signal doubled over neutral wells].
Take `CCOc1ccc(CCNC(=O)CCC(=O)c2cccs2)cc1OCC`: the max activation was -10.4% [at 0.0016 µM, 100% = signal doubled over neutral wells].
For `CCOc1cccc2cc(C(=O)Nc3cc(C)on3)c(=O)oc12`, the max activation is -15.3% [at 0.42 µM, 100% = signal doubled over neutral wells].
For `C=CCNC(=O)c1cc(-c2ccc3c(c2)OCO3)on1`, the max activation was -23.5%.
Consider `CC(=O)Cc1nsc(NC(=O)c2ccc(-c3cccc(Cl)c3)o2)n1`, for which the max activation is -41.3%.
As for `O=C(NCCc1ccccc1)c1cc(-c2ccc3c(c2)OCO3)on1`, the max activation is -16.8% [at 0.015 µM, 100% = signal doubled over neutral wells].
The figure for `CCc1cc2c(COC(=O)c3cccc(S(C)(=O)=O)c3)cc(=O)oc2cc1O` is -21.8%; for `COCCNc1nc(NCCCN2CCCC2=O)c2sccc2n1` it is -21.2% [at 0.005 µM, 100% = signal doubled over neutral wells]; for `CN(C)c1ncnc2sc(-c3ccccc3)cc12` it is 75.3%.
The result for `CCOC(=O)c1cnc2c(cnn2C)c1Oc1ccc(OC)cc1` reads -8.37% [at 0.135 µM, 100% = signal doubled over neutral wells]; that for `C=C(C)n1c(=O)n(Cc2ccccc2C)c2ccccc21`, -20.9% [at 0.0016 µM, 100% = signal doubled over neutral wells]; that for `COc1ccc(CC(=O)OCC(=O)N2CCc3ccccc32)cc1OC`, -17.9% [at 0.135 µM, 100% = signal doubled over neutral wells].
The result for `COc1ccc(CN(C)C(=O)CCN=C2NS(=O)(=O)c3ccccc32)c(OC)c1` reads -22.4% [at 0.015 µM, 100% = signal doubled over neutral wells]; that for `O=C1Nc2ccccc2N(C(=O)c2ccc3ccccc3c2)C1c1nc2ccccc2[nH]1` (centres undefined), -24.4% [at 11 µM, 100% = signal doubled over neutral wells].
As for `CC1=C(C(=O)N2CCOCC2)CC(CC(=O)NCCCN(C)C)C(=O)N1CCCN1CCCC1=O` (centres undefined), the max activation was -20.9%.
In the case of `Cc1cc(Br)ccc1NC(=O)CN(C)C(=O)C1CSC2(C)CCC(=O)N12` (centres undefined), the max activation is -12.1% [at 0.015 µM, 100% = signal doubled over neutral wells].
Turning to `O=S(=O)(c1ccc(Cl)nc1)N1CCc2ccccc21`, the max activation is -28.1%.
The result for `COc1ccc(S(=O)(=O)N2CCc3ccccc32)cc1C(=O)Nc1cccnc1` reads -10.3% [at 3.8 µM, 100% = signal doubled over neutral wells]; that for `COc1cc(C(=O)O)ccc1OCc1ccccc1`, -15.4% [at 0.42 µM, 100% = signal doubled over neutral wells].
With `CCc1ccc(N(C2C=CS(=O)(=O)C2)S(=O)(=O)c2ccccc2)cc1` (centres undefined), the max activation is -8.85% [at 0.015 µM, 100% = signal doubled over neutral wells].
Consider `CCCc1nnc2c(N(C)S(=O)(=O)c3ccc(C)cc3)nc3ccccc3n12`, for which the max activation was -17% [at 0.005 µM, 100% = signal doubled over neutral wells].
The result for `COc1ccc(Nc2c3c(nc4ccccc24)CCC3)cc1` reads -16.4% [at 0.046 µM, 100% = signal doubled over neutral wells]; that for `c1csc(CNc2nc(Oc3ccncc3)c3sccc3n2)c1`, -17.1% [at 0.0016 µM, 100% = signal doubled over neutral wells]; that for `CN1CCCCC(NC(=O)c2ccccc2)C1=O` (centres undefined), -13.5% [at 0.42 µM, 100% = signal doubled over neutral wells].
As for `COc1ccc(S(=O)(=O)Nc2ccc3c(c2)OCO3)cc1OC`, the max activation was -21.1%.
With `Cc1cccc(C)c1-n1nnnc1C1(C)CCC(=O)N1Cc1cccs1` (centres undefined), the max activation was 25.2%.
As to `CCOc1cc(CNc2cccc3[nH]c(C)nc23)ccc1OC`, the max activation is -11.6% [at 0.0016 µM, 100% = signal doubled over neutral wells].
